Screening data deposited in PubChem by The Scripps Research Institute Molecular Screening Center.
GALR2 agonist: GALR2 receptor agonists, primary screen, cell-based; Galanin receptor type 2 (Homo sapiens), O43603; GALR2-expressing cells, agonist activation read-out; activation, % (no concentration beside the values); actives 0.48% (n = 140,000); AID 803, 2007; in the data active = activation above about 5%, passing the limit was not always enough;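 note: 0% = vehicle buffer wells and 100% = reference agonist at full effect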
S1P2 ag: S1P2 receptor agonists, primary screen, cell-based; S1P2-expressing cell line, agonist reporter read-out; AID 729, 2007; actives 0.46% (n = 97,000); activation, % at 4.5 µM; in the data active = activation above about 16%;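 note: 0% = vehicle low control and 100% = maximal reference agonist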
Target sequence (O95136 whole entry, looked up): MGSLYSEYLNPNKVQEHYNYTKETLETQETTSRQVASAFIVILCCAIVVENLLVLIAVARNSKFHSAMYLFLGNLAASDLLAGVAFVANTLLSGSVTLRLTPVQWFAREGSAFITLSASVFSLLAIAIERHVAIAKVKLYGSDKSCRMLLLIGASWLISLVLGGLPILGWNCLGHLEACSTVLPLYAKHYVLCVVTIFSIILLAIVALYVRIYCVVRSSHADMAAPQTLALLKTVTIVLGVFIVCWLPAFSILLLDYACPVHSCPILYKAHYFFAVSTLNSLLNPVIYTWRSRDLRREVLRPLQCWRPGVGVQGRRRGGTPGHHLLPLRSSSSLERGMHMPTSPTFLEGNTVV
GALR2 blocker: GALR2 antagonists in receptor-expressing cells, primary screen | Galanin receptor type 2 (Homo sapiens), O43603 | antagonist mode | inhibition, % at 4 µM | actives 0.39% (n = 140,000); in the data active = inhibition above about 27%;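 note: cells stimulated with galanin 1-16 at roughly its EC80; 0% = agonist challenge control and 100% = basal control without agonist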
S1P2 antag: human S1P2 receptor antagonists, primary screen, cell-based; actives 0.21% (n = 97,000); Sphingosine 1-phosphate receptor 2 (Homo sapiens), O95136; inhibition, % at 5 µM; cell-based S1P2 antagonist assay, inhibition at 5 uM; AID 736, 2007; in the data active = inhibition above about 45%;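 note: CRE beta-lactamase reporter cells expressing human S1P2 stimulated with S1P; 0% = agonist at EC80 alone and 100% = agonist plus reference antagonist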
GALR2 agon conf: GALR2 agonists, retest of hits, confirmation, cell-based; shares compounds with GALR2 agonist; GALR2-expressing cells, agonist activation; activation, % at 5.6 µM; actives 10% (n = 460); in the data active = activation above about 8.4%;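 note: 0% = buffer-only vehicle wells and 100% = full reference agonist response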
BLA activ ctr: activators of NFAT-driven beta-lactamase reporter, confirmation, counter-screen for GALR2 agonist project, CHO NFAT-bla cells, FRET readout | actives 10% (n = 460) | activation, % at 5.6 µM | beta-lactamase FRET activation | shares compounds with GALR2 agonist | AID 865, 2007;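 active = activation above the screen-wide mean activation plus 3 SD, cut at about 8% in these data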;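 note: 0% = DMSO with PBS wells and 100% = thapsigargin positive control wells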
Numbers without * were called inactive; . = not tested or not shown. Compounds with a hit are over-represented: about 1.1% of the library has one in this group of screens.

SMILES	GALR2 agonist	S1P2 ag	GALR2 blocker	S1P2 antag	GALR2 agon conf	BLA activ ctr
Fc1ccc(CSc2ccc(-c3ccco3)nn2)cc1	-1	.	-3	.	.	.
Cc1ccccc1Nc1nc(-c2sc(NC(=O)c3ccccc3)nc2C)cs1	19*	-12	0	-10	-1	-3
CC(C)Oc1ccc(C(=O)Nc2ccc(C(F)(F)F)n(C)c2=O)cc1	0	.	-9	.	.	.
COCc1nnc(NC(=O)C(C)C)s1	136*	3	-1	-9	-1	0
Cc1cccc(C(=O)N/N=C/c2ccncc2)c1	0	-11	5	-19	.	.
COc1ccc(C(=O)NN(C)c2nc(-c3ccccc3)nnc2C(F)(F)F)cc1	-1	-4	0	6	.	.
O=C(/C=C/c1cn(CC(O)CN2CCCCCC2)c2ccccc12)c1cccs1 (stereo unspecified)	2	.	20	.	.	.
CCOC(=O)C1=C(C)N=C2SC(C(=O)OC)=CC(=O)N2C1c1ccc(F)cc1 (stereo unspecified)	9	-9	7	8	-1	-1
CC(C)NC(=O)c1ccc(-n2nc(C(F)(F)F)c3c2CCCC3)cc1	0	.	1	.	.	.
Cc1ccc(S(=O)(=O)N2CCN(C(=O)COc3ccc(NC(=O)c4ccco4)cc3)CC2)cc1	13*	-4	4	3	-1	-2
O=C(Nc1ccccc1-c1ccccc1)c1ccc(Br)o1	13*	2	-12	-20	0	-1
O=C(CN(CCO)c1ccccc1)NC12CC3CC(CC(C3)C1)C2	2	1	-2	3	.	.
Cc1cc2c(cc1C)C(c1ccccc1Br)CC(=O)N2 (stereo unspecified)	21*	.	-10	.	0	-3
Cc1ccc(OCCn2c(C)c(/C=N/n3cnnc3)c3ccccc32)cc1	9.1*	6	-7	-28	4	-2
CCN(CC)c1ccc(NC(=O)Cn2c(C(C)NC(=O)c3ccccc3)nc3ccccc32)cc1 (stereo unspecified)	11*	.	-13	.	-1	-3
N#CC1=C(N)Oc2n[nH]c(-c3ccccc3)c2C12C(=O)Nc1ccccc12 (stereo unspecified)	11*	.	14	.	-1	-3
N=c1c(C(=O)NCc2ccco2)cc2c(=O)n3ccccc3nc2n1Cc1ccccc1	4	14	5	2	.	.
CC(=O)c1nn(-c2ccc(Br)cc2)cc1C(=O)c1ccccc1	8.6*	.	10	.	4	0
C=CCN(CC=C)S(=O)(=O)c1ccc2nc(NC(=O)C3CCCO3)sc2c1 (stereo unspecified)	-2	.	2	.	.	.
COc1ccc(N(CC(=O)NCc2cccs2)S(=O)(=O)c2c(C)nn(C)c2C)cc1	17*	-2	-4	-16	0	-1
Cc1ccc(-n2c(Cn3nc(C(F)F)cc3C(F)F)n[nH]c2=S)cc1	-2	-7	5	4	.	.
COc1ccc(NS(=O)(=O)c2cccc(Cl)c2)cc1S(=O)(=O)N1CCCCC1	0	.	1	.	.	.
O=C(Cn1c(=O)oc2cc(S(=O)(=O)N3CCCC3)ccc21)NC1CCCc2ccccc21 (stereo unspecified)	16*	.	5	.	2	-2
COC(=O)c1sccc1NC(=O)CN(C)NS(=O)(=O)c1ccc(F)cc1	10	-3	11	-53	-1	-1
Brc1ccc(CSc2nnc(-c3ccccn3)n2Cc2ccco2)cc1	-1	-4	5	-4	.	.
SMILES	GALR2 agonist	S1P2 ag	GALR2 blocker	S1P2 antag	GALR2 agon conf	BLA activ ctr
COc1ccc(C2c3c(oc4ccc(Cl)cc4c3=O)C(=O)N2Cc2ccco2)cc1OC (stereo unspecified)	21*	.	12	.	7	5
Cc1cc(C)c(NC(=O)CCCC(=O)O)c(Cl)c1	13*	-2	-2	9	-1	-2
C=CCn1c(=N)c(C#N)cc2c(=O)n3ccccc3nc21	6	9	-7	-58	.	.
COc1cc2c(cc1OC)CN(c1ccc([N+](=O)[O-])cc1C#N)CC2	-1	.	4	.	.	.
Cc1cc(=O)oc2c3c4c(cc12)OCCN4CCC3	15*	5	18	-9	1	3
O=C(Nc1ccc(N2CCN(c3ccc(O)cc3)CC2)cc1)Oc1ccccc1	13*	-3	7	-3	-1	-2
CCCn1nc(NC(=O)c2cccs2)c2cc3ccccc3nc21	2	6	24	10	.	.
NS(=O)(=O)c1ccc(N2N=C(c3ccccc3)CC2c2ccc(F)cc2)cc1 (stereo unspecified)	20*	5	-10	-6	5	11*
Cc1cccc(S(=O)(=O)c2c(N)n(/N=C/c3ccco3)c3nc4ccccc4nc23)c1	54*	-9	0	15	0	-1
O=C(CSc1nnc(-c2ccc(OC(F)F)cc2)o1)NCc1cccs1	-3	-5	9	7	.	.
Cc1ccc(NC(=O)CSc2nnc(-c3cccnc3)n2CCN2CCCCC2)cc1	1	.	-3	.	.	.
Nc1cc(=O)[nH]c(SCc2nnnn2-c2ccc(Cl)cc2)n1	-1	.	2	.	.	.
Cc1sc2nc(SCc3ccccc3)n(Cc3ccco3)c(=O)c2c1C	-2	-9	2	12	.	.
COc1ccc(C2=C(C=Nc3c(C)n(C)n(-c4ccccc4)c3=O)C(c3ccccc3C)c3ccccc3O2)cc1OC (stereo unspecified)	-1	-6	10	0	.	.
CCN(CC)S(=O)(=O)c1ccc(N/N=C/c2cc(OC)c(OC)cc2OC)nc1	49*	.	9	.	21*	33*
COC(=O)CCC(=O)Nc1nnc(C(F)(F)F)s1	144*	-3	-4	-6	-1	-1
COc1ccc(OC)c(S(=O)(=O)N2CCN(C)CC2)c1	-1	.	10	.	.	.
N#C/C(=C\c1cn(CCOc2ccccc2F)c2ccccc12)C(=O)NCc1cccs1	9.2*	.	3	.	2	1
C=CCOc1ccc(C2CC(C)=NN2c2ccccc2)cc1 (stereo unspecified)	0	.	18	.	.	.
CCOC(=O)Cc1csc(NC(=O)CSc2ncnc3c2cnn3-c2ccc(OC)cc2)n1	12*	-5	2	-1	0	-2
Cn1c(C(=O)N2CCN(c3ncccn3)CC2)cc2c(=O)n(C)c3ccccc3c21	-2	1	-8	-4	.	.
CN=C1CC(SC)=C1c1ccc(C)cc1	-3	3	-1	0	.	.
Cc1cc(C)cc(NC(=O)/C(C#N)=C/c2cn(CC(=O)NCc3ccco3)c3ccccc23)c1	52*	.	5	.	26*	24*
Cc1ccc(-n2ncc3c(NCCCN4CCCC4=O)ncnc32)c(C)c1	-1	.	9	.	.	.
CN(NC(=O)C(C)(C)C)c1nc(-c2ccccc2)nnc1C(F)(F)F	10	-6	2	-11	-1	-3
CCOC(=O)c1cc2cc3ccccc3cc2[nH]1	22*	15	4	15	4	11*
CC1(C)N([O-])C2=C(c3ccccc3C2=O)[N+](=O)C1(C)C	-1	-2	-13	-6	.	.
